# The full list was thinned out, with the strongest signals kept by preference.
# Tests used:
# Assay in all cases: glycan array binding signal (z-score within array); higher = stronger binding
# Details in all cases: glycan notation: IUPAC condensed, linker removed
# [1] = biological target: Fuc(a1-2)Gal(b1-3)[Fuc(a1-4)]GlcNAc(b1-2)Man(a1-3)[Fuc(a1-2)Gal(b1-3)[Fuc(a1-4)]GlcNAc(b1-2)Man(a1-6)]Man(b1-4)GlcNAc(b1-4)[Fuc(a1-6)]GlcNAc(b1-4)[Fuc(a1-6)]GlcNAc
# Method in brief: (§1)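 Glycan array data were curated from 3228 arrays in the Consortium for Functional Glycomics database and kept only where the protein sequence was available. Glycan names were converted to IUPAC-condensed notation, and columns mapping to the same glycan were averaged. The binding signal is a within-array Z-score, averaged across arrays of the same protein sequence at different concentrations or buffers and across linkers. Negative Z-scores can be read as non-binding.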
# [2] = biological target: Fuc(a1-2)Gal(b1-4)GlcNAc(b1-3)Gal(b1-4)GlcNAc
# Method in brief: as §1
# [3] = biological target: Fuc(a1-2)Gal(b1-4)GlcNAc(b1-3)GalNAc
# Method in brief: as §1
# [4] = biological target: Fuc(a1-2)[Gal(a1-3)]Gal(b1-3)GlcNAc(b1-2)Man(a1-3)[Fuc(a1-2)[Gal(a1-3)]Gal(b1-3)GlcNAc(b1-2)Man(a1-6)]Man(b1-4)GlcNAc(b1-4)GlcNAc
# Method in brief: as §1
# [5] = biological target: Fuc(a1-2)[Gal(a1-3)]Gal(b1-4)Glc
# Method in brief: as §1
# [6] = biological target: Fuc(a1-2)[Gal(a1-3)]Gal(b1-4)GlcNAc(b1-6)GalNAc
# Method in brief: as §1
# [7] = biological target: Fuc(a1-2)[Gal(a1-3)]Gal(b1-4)[Fuc(a1-3)]Glc
# Method in brief: as §1
# [8] = biological target: Fuc(a1-2)[GalNAc(a1-3)]Gal(b1-3)GalNAc(a1-3)[Fuc(a1-2)]Gal(b1-4)GlcNAc
# Method in brief: as §1
# [9] = biological target: Fuc(a1-3)[Gal3S(b1-4)]GlcNAc
# Method in brief: as §1
# [10] = biological target: Fuc(a1-3)[Gal3S(b1-4)]GlcNAc6S
# Method in brief: as §1
# [11] = biological target: Fuc(a1-4)GlcNAc
# Method in brief: as §1
# [12] = biological target: Gal(a1-3)Gal(b1-4)[Fuc(a1-3)]GlcNAc(b1-2)Man(a1-3)[Gal(a1-3)Gal(b1-4)[Fuc(a1-3)]GlcNAc(b1-2)Man(a1-6)]Man(b1-4)GlcNAc(b1-4)GlcNAc
# Method in brief: as §1
# [13] = biological target: Gal(a1-3)[Gal(a1-4)]Gal(b1-4)GlcNAc
# Method in brief: as §1
# [14] = biological target: Gal(b1-3)GalNAc(a1-3)[Fuc(a1-2)]Gal(b1-4)Glc
# Method in brief: as §1
# [15] = biological target: Gal(b1-3)GalNAc(b1-4)Gal(b1-4)Glc
# Method in brief: as §1
# [16] = biological target: Gal(b1-3)GlcNAc(b1-3)Gal(b1-4)GlcNAc(b1-2)[Gal(b1-3)GlcNAc(b1-3)Gal(b1-4)GlcNAc(b1-6)]Man(a1-6)[Gal(b1-3)GlcNAc(b1-3)Gal(b1-4)GlcNAc(b1-2)Man(a1-3)]Man(b1-4)GlcNAc(b1-4)[Fuc(a1-6)]GlcNAc
# Method in brief: as §1
# [17] = biological target: Gal(b1-3)GlcNAc(b1-6)[Gal(b1-3)]GalNAc
# Method in brief: as §1
# [18] = biological target: Gal(b1-4)GlcNAc(b1-2)Man(a1-3)[GlcNAc(b1-2)Man(a1-6)]Man(b1-4)GlcNAc(b1-4)GlcNAc
# Method in brief: as §1
# [19] = biological target: Gal(b1-4)GlcNAc(b1-2)Man(a1-6)[GlcNAc(b1-2)Man(a1-3)]Man(b1-4)GlcNAc(b1-4)GlcNAc
# Method in brief: as §1
# [20] = biological target: Gal(b1-4)GlcNAc(b1-2)[Gal(b1-4)GlcNAc(b1-6)]Man(a1-6)[GlcNAc(b1-4)][Gal(b1-4)GlcNAc(b1-2)[Gal(b1-4)GlcNAc(b1-4)]Man(a1-3)]Man(b1-4)GlcNAc(b1-4)[Fuc(a1-6)]GlcNAc
# Method in brief: as §1
# [21] = biological target: Gal(b1-4)GlcNAc(b1-3)Gal(b1-3)GalNAc
# Method in brief: as §1
# [22] = biological target: Gal(b1-4)GlcNAc(b1-3)Gal(b1-4)GlcNAc(b1-2)[Gal(b1-4)GlcNAc(b1-3)Gal(b1-4)GlcNAc(b1-6)]Man(a1-6)[Gal(b1-4)GlcNAc(b1-3)Gal(b1-4)GlcNAc(b1-2)Man(a1-3)]Man(b1-4)GlcNAc(b1-4)GlcNAc
# Method in brief: as §1
# [23] = biological target: Gal(b1-4)GlcNAc(b1-3)Gal(b1-4)GlcNAc(b1-3)Gal(b1-4)GlcNAc(b1-3)Gal(b1-4)GlcNAc(b1-2)Man(a1-3)[Gal(b1-4)GlcNAc(b1-3)Gal(b1-4)GlcNAc(b1-3)Gal(b1-4)GlcNAc(b1-3)Gal(b1-4)GlcNAc(b1-2)Man(a1-6)]Man(b1-4)GlcNAc(b1-4)GlcNAc
# Method in brief: as §1
# [24] = biological target: Gal(b1-4)GlcNAc(b1-3)Gal(b1-4)GlcNAc(b1-3)Gal(b1-4)GlcNAc(b1-3)Gal(b1-4)GlcNAc(b1-3)Gal(b1-4)GlcNAc(b1-2)Man(a1-3)[Gal(b1-4)GlcNAc(b1-3)Gal(b1-4)GlcNAc(b1-3)Gal(b1-4)GlcNAc(b1-3)Gal(b1-4)GlcNAc(b1-3)Gal(b1-4)GlcNAc(b1-2)Man(a1-6)]Man(b1-4)GlcNAc(b1-4)GlcNAc
# Method in brief: as §1
# [25] = biological target: Gal6S(b1-3)GlcNAc6S
# Method in brief: as §1
# [26] = biological target: GalNAc(b1-4)GlcNAc(b1-3)GalNAc(b1-4)GlcNAc
# Method in brief: as §1
# [27] = biological target: GalNAc3S(b1-4)GlcNAc3S
# Method in brief: as §1
binder,measurement,setting,value
PX9896A-bth-573-26-573 (Bacteroides thetaiotaomicron) (protein) ETNNLKTKEDMYKYFGTSKSMLTHVYSYMPQGYQLFATSGGIFTEDRYSMRDCASDDGEFGAYADNIQNTNNGNWSPIKTYDDSWTLYRGIRAANSFIAEIAQVDFTRYEHDGQYTNWMKQLKYFPYEARVLRAHYFFELARRYGDIAMPLEVLTEEEANTIGKTPFSEVISFIVSECDDAANNLPDSYVNEPGAEIGRVTKGFAMAVKSKALLYAASKLHNPSMDTELWKKSAKAAIDIINTGLYSLDPQESANNLDSKEVVLMRINGDDSDFEMFNLPLRMTAGTRTSSLIPYSNYPSQNLVDAFETVNGYKVTLENTGWVCEDPAFDPQSPYENRDKRFYRAILANGMSFKDYTIETFKGGADDGIVSQGGSPTGYFLRKYIQEATSFEPGKEAVSKHHWVIYRYAETLLTYAESMVNAFNDVNYTDETYKYSALWAINEVRKNADMPLIPSMGKDEFMERLYNEWRVEFAFEDHRFWDVRRWKIADTTQRELYGVKIEKQADGTFNFYKNLYETRNWRDCMYLYPIPQSELYKNTNLNPQNTGW,glycan array binding signal (z-score),[1],0.845
same,glycan array binding signal (z-score),[2],-0.815
same,glycan array binding signal (z-score),[3],0.126
same,glycan array binding signal (z-score),[4],5.75
same,glycan array binding signal (z-score),[5],-0.838
same,glycan array binding signal (z-score),[6],-0.304
same,glycan array binding signal (z-score),[7],-1.01
same,glycan array binding signal (z-score),[8],0.607
same,glycan array binding signal (z-score),[9],-0.437
same,glycan array binding signal (z-score),[10],8.17
same,glycan array binding signal (z-score),[11],0.243
same,glycan array binding signal (z-score),[12],2.9
same,glycan array binding signal (z-score),[13],3.79
same,glycan array binding signal (z-score),[14],-0.889
same,glycan array binding signal (z-score),[15],-0.458
same,glycan array binding signal (z-score),[16],3.52
same,glycan array binding signal (z-score),[17],0.949
same,glycan array binding signal (z-score),[18],3.74
same,glycan array binding signal (z-score),[19],4.65
same,glycan array binding signal (z-score),[20],0.323
same,glycan array binding signal (z-score),[21],-0.185
same,glycan array binding signal (z-score),[22],5.18
same,glycan array binding signal (z-score),[23],0.219
same,glycan array binding signal (z-score),[24],0.845
same,glycan array binding signal (z-score),[25],3.99
same,glycan array binding signal (z-score),[26],-0.28
same,glycan array binding signal (z-score),[27],-0.744
